Bioassay records (PubChem)
D2 PAM-1: Beta-Arrestin HTS for Positive Allosteric Modulators of the Human D2 Dopamine Receptor: Potentiators; potentiation, % (test concentration not listed); AID 624464, 2012; 0.23% of 360,000 active; D(2) dopamine receptor (Homo sapiens), P14416; DiscoveRx D2 beta-arrestin cells, luminescence, 90 min; 100% = 57 uM dopamine signal; in the data active means potentiation above about 50%; inconclusive means mostly about 30% to 49%
Target sequence (P14416 whole entry, looked up): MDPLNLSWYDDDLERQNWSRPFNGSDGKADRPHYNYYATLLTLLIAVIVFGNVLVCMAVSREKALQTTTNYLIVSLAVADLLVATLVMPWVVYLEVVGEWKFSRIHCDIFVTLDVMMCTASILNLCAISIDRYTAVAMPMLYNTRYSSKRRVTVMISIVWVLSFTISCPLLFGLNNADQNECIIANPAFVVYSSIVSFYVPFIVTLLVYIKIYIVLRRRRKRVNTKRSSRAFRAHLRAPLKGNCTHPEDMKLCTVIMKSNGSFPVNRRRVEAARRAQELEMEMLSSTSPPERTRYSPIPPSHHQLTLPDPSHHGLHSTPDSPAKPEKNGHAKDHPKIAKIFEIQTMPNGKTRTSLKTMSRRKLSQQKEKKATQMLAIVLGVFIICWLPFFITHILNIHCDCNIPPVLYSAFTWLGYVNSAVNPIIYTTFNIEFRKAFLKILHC
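D2 cells co-treated with compound plus 50 nM dopamine (EC20) for 90 min at 37 deg C to detect potentiation. Beta-arrestin recruitment was read as enzyme-fragment luminescence after 1 h at ambient temperature. Full response was set by 57 uM dopamine.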
D2 antagonist: HTS Assay for Allosteric Antagonists of the Human D2 Dopamine Receptor: Primary Screen for Antagonists | inhibition, % at 10 µM | 2% of 340,000 active | HEK293 TREx D2 cells, calcium flux, dopamine EC80; in the data active means inhibition above about 30%; inactive means below that, where a call was filed; further: 0% is about no effect
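Tetracycline-induced HEK293 TREx cells expressing D2 receptor forced-coupled to calcium signalling, loaded with no-wash calcium dye. Compounds added and calcium flux read 180 s, then dopamine added at EC80 and read a further 180 s.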
D2 ag-1: Beta-Arrestin HTS for Positive Allosteric Modulators of the Human D2 Dopamine Receptor: Agonists; DiscoveRx PathHunter D2 beta-arrestin, luminescence, 90 min; 100% = 57 uM dopamine signal; activation, % (concentration not given with the values); 0.084% of 360,000 active; in the data active means activation above about 40%; inconclusive means between about 15% and that limit
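DiscoveRx PathHunter D2 beta-arrestin cells (2,100/well) attached overnight, then compound-stimulated 90 min at 37 C in HBSS/10 mM HEPES/0.1% Tween-20 buffer; beta-galactosidase complementation read by luminescence after 1 h at ambient temperature. Dopamine 57 uM final (EC100) as control.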
D2 ag-2: HTS Assay for Allosteric Agonists of the Human D2 Dopamine Receptor: Primary Screen for Agonists; D(2) dopamine receptor (Homo sapiens), P14416; 0.53% of 340,000 active; activation, % at 2 µM; AID 485358, 2010; HEK293 T-REx D2 cells, calcium flux agonist mode;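 active means activation over 3 SD above normal in the single-dose calcium agonist read, cut at about 30% in these data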; further: 0% is about no effect
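Agonism scored from kinetic calcium signal (1 read/sec, 180 s) following compound pin transfer, after a 10 s baseline. Cells: HEK293 Trex line expressing inducible D2 receptor coupled to calcium, dye-loaded after overnight culture at 30 C.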
D2 PAM-2: HTS Assay for Positive Allosteric Modulators of the Human D2 Dopamine Receptor: Primary Screen for Potentiators | HEK293 T-REx D2, calcium flux, EC20 dopamine potentiation | potentiation, % at 10 µM | 0.34% of 340,000 active | AID 485347, 2010;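 active means potentiation over 3 SD above the plate norm, cut at about 30% in these data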; further: 0% is about no effect
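Calcium flux readout, no-wash dye, 1 read/s. Inducible HEK293 Trex D2 line, overnight 30 C. Compound alone 180 s (agonist flags), then EC20 dopamine, another 180 s to score potentiation.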
* = called active by the depositor; ? = inconclusive; nt = no result shown. The list is not random: actives were taken first. Their share in the collection is about 2.4%.

SMILES | D2 PAM-1 | D2 antagonist | D2 ag-1 | D2 ag-2 | D2 PAM-2
CCc1ccc(NC(=O)CN(c2ccc(Cl)cc2)S(=O)(=O)c2ccsc2C(=O)OC)cc1 | nt | nt | nt | nt | -11
CCCCC(=O)Nc1nnc(S(=O)(=O)N(CC)c2ccc(OC)cc2)s1 | -2 | 9 | 6 | 0 | -6
CSc1cccc(NC(=S)N(CCCN2CCCC(C)C2)Cc2cccs2)c1 (configuration not stated) | -39 | 46* | -5 | 0 | -17
Clc1ccc(Cl)c(OCCN2CCCC2)c1 | -5 | 47* | 4 | 1 | -14
COCCn1c(SCC#N)nnc1-c1ccc(OC)cc1 | -5 | 55* | 2 | -1 | -20
CCOC(=O)c1cnn(-c2cccc(F)c2)c1C1CCNCC1 | nt | nt | nt | 0 | 8
CCOCCCNC(=S)N1CCN(c2nc(-c3ccccc3)cs2)CC1 | -3 | nt | -5 | nt | nt
CCN(c1ccccc1C(=O)O)S(=O)(=O)c1cccc2nsnc12 | 1 | 31* | -1 | -1 | 14
Cc1ccc(NC(=O)N2CCC(C(=O)NCc3ccccc3)CC2)cc1 | -12 | 39* | -2 | 0 | -7
COCCNc1nc(-c2ccccc2)nc2ccccc12 | -2 | -6 | 7 | 1 | 8
CCC(=O)N1c2ccc(S(=O)(=O)N3CCCCCC3)cc2CC1C (configuration not stated) | nt | nt | nt | -1 | -3
c1ccc(CSc2ncn[nH]2)nc1 | -5 | 42* | -2 | 1 | -4
COc1ccc(C(=O)[C@H]2[C@H]3C(=O)N(c4ccccc4)C(=O)[C@H]3C3C=CC=NN32)cc1 (some centres not stated) | -3 | 43* | -3 | 0 | -4
COc1ccc(F)cc1C(=O)C1CCCN(Cc2cnc(N3CCCC3)s2)C1 (configuration not stated) | -7 | 66* | -2 | -1 | -24
Cc1cc(NS(=O)(=O)c2c(C)[nH]c(=O)[nH]c2=O)ccc1Br | -8 | 41* | -4 | 0 | -8
O=C(CSc1cccc(C(F)(F)F)c1)Nc1ccc(Cl)cc1Cl | 9 | 49* | 1 | 0 | -9
Cc1cccc(C)c1C(OCCN(C)C)C1CCCCC1 (configuration not stated) | -35 | 89* | -2 | 1 | -20
Cc1ccc(-n2nnnc2CN2CCCCC2)cc1 | -2 | 38* | 2 | 0 | 1
Nc1ccccc1Nc1cc(-c2cccc(Cl)c2)nn1-c1ccccc1 | 68* | -5 | ? | 1 | 6
COC(=O)c1nn(-c2ccccc2)c2nnc(Cc3ccc(C)cc3)c(=O)n12 | -7 | -4 | -4 | 0 | 0
Cc1ccc(NC(=O)COC(=O)c2ccc(CN3CCCC3=O)cc2)c(Cl)c1 | 11 | 35* | 7 | 0 | 0
CN(C)S(=O)(=O)c1ccc(Cl)c(NC(=O)CN2CCC(Cc3ccccc3)CC2)c1 | -26 | 42* | 2 | -5 | -10
O=C(COc1ccc(Br)cc1)NCC1COc2ccccc2O1 (configuration not stated) | -24 | 33* | 2 | 0 | -24
COc1ccc(NC(=O)Cc2cccs2)cc1S(=O)(=O)N1CCCCC1 | -21 | nt | 0 | nt | nt
Cc1ccc(-c2cc(C(=O)Nc3c(C(=O)c4ccc(C)c(F)c4)oc4ccccc34)no2)cc1 | nt | nt | nt | 3 | -11
SMILES | D2 PAM-1 | D2 antagonist | D2 ag-1 | D2 ag-2 | D2 PAM-2
O=C(/C=C/c1cccc([N+](=O)[O-])c1)NCC1CCCO1 (configuration not stated) | -33 | 60* | -1 | -1 | 1
COc1cc(C(=O)NC23CC4CC(CC(C4)C2)C3)cc(OC)c1OC | -7 | 10 | -6 | 0 | -9
O=C(CN1CCN(c2cccc(Cl)n2)CC1)N1CC(O)CO1 (configuration not stated) | -8 | 3 | 0 | 0 | -3
CC(=O)N1c2c(cc(Br)cc2S(=O)(=O)NCc2ccccc2)CC1C (configuration not stated) | -9 | 0 | 4 | -3 | nt
COc1ccccc1CCNC(=O)Cc1c(C)c2cc3c(C)coc3cc2oc1=O | nt | nt | nt | -1 | 0
Cc1cc(CN2CCC(n3nccc3NC(=O)c3ccccc3Cl)CC2)cc(C)c1O | -20 | 55* | -3 | 1 | -19
Cc1ccccc1Cn1c(CN2CCC(C(=O)NCCN(C)C)CC2)cc2ccccc21 | nt | nt | nt | 2 | 4
Cc1ccc(C)c(-n2cc(-c3ccccc3)nc2SCC(=O)Nc2ccccc2)c1 | nt | nt | nt | nt | -8
Cc1ccc(-c2nc3c(c(=O)c4ccccc4n3C)c(=O)n2Cc2ccco2)cc1 | 8 | 36* | 4 | 4 | 12
Cc1cccc(C)c1NC(=O)c1oc2c(c1C)-c1nn(Cc3ccccc3)cc1CC2 | nt | nt | nt | -1 | -3
COC(=O)c1ccc(Cl)cc1NC(=O)Nc1nnc(N(C)Cc2ccccc2)s1 | nt | nt | nt | -1 | 17
Cc1cc(C)cc(CSc2ccc(S(=O)(=O)N3CCCC3)cn2)c1 | 0 | 0 | 0 | 1 | -13
CCS(=O)(=O)N1CCCC(C(=O)NC2CCCCC2C)C1 (configuration not stated) | -4 | 9 | -2 | 0 | -5
CC(C)[C@H](NC(=O)c1ccco1)C(=O)Nc1ccc(OC(F)F)cc1 | -1 | -2 | -2 | 0 | 4
CC(=O)c1cccc(NS(=O)(=O)c2ccc(N/C=C\C(=O)c3ccc(C)cc3)cc2)c1 | 64* | -2 | 4 | 0 | 3
CN(CCCNC(=O)c1cccn2c(=O)c3ccccc3nc12)Cc1ccccc1 | -20 | 31* | -3 | 0 | -21
O=C(NCC1CCCO1)/C(=C/c1ccccc1)NC(=O)c1ccccc1 (configuration not stated) | -8 | -14 | -4 | 0 | 1
CC(=O)Nc1sc(NC(=O)c2ccccc2)nc1-c1cccs1 | -1 | -14 | 4 | 0 | -7
Cc1noc(C)c1C(=O)OCC(=O)NC1CCCCC1C (configuration not stated) | -46 | -10 | -5 | 1 | 37*
CC(=O)Cn1c(CN2CCCCC2)nc2ccccc2c1=O | -4 | 4 | -4 | 1 | -29
COc1cccc(/C=C/C(=O)Nc2ccc(C(=O)Nc3cccc(S(N)(=O)=O)c3)cc2)c1OC | -18 | 77* | 0 | -2 | -35
CCc1nnc(NC(=O)COc2ccc(N(C)S(=O)(=O)c3ccc(C)cc3)cc2)s1 | -13 | 40* | -12 | 12 | -8
Cn1nc(C(=O)Nc2ccc(Br)cc2)cc1C(=O)Nc1ccc(Br)cc1 | -12 | 38* | -5 | 0 | 4
CC(C)N(c1ccccc1)c1ccc(NC(=O)COC(=O)CCN2C(=O)c3cccc([N+](=O)[O-])c3C2=O)cc1 | 61* | -2 | ? | -1 | -9
CCOc1ccc(N2C(=O)CC(NC3CCCCNC3=O)C2=O)cc1 (configuration not stated) | -11 | 45* | -3 | 0 | -6
